Source: PubChem BioAssay (National Center for Advancing Translational Sciences (NCATS))
Sm TGR block = qHTS Assay for the Inhibitors of Schistosoma Mansoni Peroxiredoxins; Schistosoma mansoni thioredoxin glutathione reductase (TGR), Q962Y6; AID 485364, 2010; Potency, µM (titrated, usually from 114 µM), without a hit: top-dose activity change, negative = inhibition, actives largely listed as inhibitors; purified TGR, DTNB reduction, TNB absorbance 405 nm; actives 3% (n = 360,000); also: potency is read from the fitted curve at half-maximal effect; % is scaled to controls: 0 for no effect and ±100 for the full control effect; nearly all actives have a fitted effect of over 60% in size
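Kinetic colorimetric format: TGR-catalysed, NADPH-driven DTNB reduction monitored via TNB absorbance. Enzyme dispensed at 20 nM; compound exposure 15 min at room temperature before reaction start.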
CHX counter = Cycloheximide Counterscreen for Small Molecule Inhibitors of Shiga Toxin; max response, %; actives 12% (n = 300,000); cell reporter, cycloheximide protein synthesis inhibition counterscreen; AID 2314, 2010; in the data active = max response mostly above about 13%, no sharp cut-off; inactive = mostly below about 14%; also: read at 38.3 µM for the half of the compounds with a filed dose; 0% is about no effect
Shiga inhibitor = A qHTS for Small Molecule Inhibitors of Shiga Toxin. Vero cells, Shiga toxin protein synthesis inhibition reporter. inhibition, % at 38.7 µM. actives 9.2% (n = 290,000). AID 2315, 2010; in the data active = inhibition mostly above about 28%, no sharp cut-off; inactive = mostly below about 43%; also: 0% is about no effect
FBPA Giardia inh = qHTS Assay for Inhibitors of Fructose-1,6-bisphosphate Aldolase from Giardia Lamblia | A8B2U2 | purified Giardia FBPA | Potency, µM (doses to about 59.6 µM), for the others: at the highest dose activity, negative = inhibition, actives largely listed as inhibitors | actives 0.71% (n = 290,000) | AID 2451, 2010; also: potency is read from the fitted curve at half-maximal effect; % is scaled to controls: 0 for no effect and ±100 for the full control effect; nearly all actives have a fitted effect of over 55% in size
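Giardia FBPA (40 nM reagent) was preincubated 10 min at RT with compound (up to 57.5 uM final), then substrate plus GAPDH/TPI/NAD/arsenate coupling system with diaphorase/resazurin was added; resorufin fluorescence (525/598 nm) was read after 20 min.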
TbPYK inhibitor = qHTS of Trypanosoma Brucei Inhibitors; Potency, µM (top dose mostly 76.8 µM), for inactives: top-dose activity, negative = inhibition, most hits filed as inhibitors; pyruvate kinase (Trypanosoma brucei), Q57TT1; actives 0.12% (n = 410,000); TbPYK enzyme, Kinase-Glo Plus ATP luminescence, 45 min; AID 624173, 2012; also: potency is read from the fitted curve at half-maximal effect; % is scaled to controls: 0 for no effect and ±100 for the full control effect; nearly all actives have a fitted effect of over 50% in size
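Quantitative HTS: titrated library compounds versus trypanosomal pyruvate kinase in TEA buffer (pH 7.2) containing KCl, MgCl2, BSA and Tween-20. Reactions were initiated with ADP, 130 uM final. Kinase-Glo Plus luminescence was read after 45 min at RT.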
LmPK inhibitor = qHTS Assay for Inhibitors of Leishmania Mexicana Pyruvate Kinase (LmPK); Potency, µM (doses to about 57.5 µM), inactives show top-dose activity change, negative = inhibition, actives largely listed as inhibitors; actives 0.37% (n = 290,000); AID 1721, 2009; purified LmPK, Kinase-Glo ATP luminescence, 1 h; Q27686; also: potency is read from the fitted curve at half-maximal effect; % is scaled to controls: 0 for no effect and ±100 for the full control effect
Target sequence (Q27686 whole entry, looked up): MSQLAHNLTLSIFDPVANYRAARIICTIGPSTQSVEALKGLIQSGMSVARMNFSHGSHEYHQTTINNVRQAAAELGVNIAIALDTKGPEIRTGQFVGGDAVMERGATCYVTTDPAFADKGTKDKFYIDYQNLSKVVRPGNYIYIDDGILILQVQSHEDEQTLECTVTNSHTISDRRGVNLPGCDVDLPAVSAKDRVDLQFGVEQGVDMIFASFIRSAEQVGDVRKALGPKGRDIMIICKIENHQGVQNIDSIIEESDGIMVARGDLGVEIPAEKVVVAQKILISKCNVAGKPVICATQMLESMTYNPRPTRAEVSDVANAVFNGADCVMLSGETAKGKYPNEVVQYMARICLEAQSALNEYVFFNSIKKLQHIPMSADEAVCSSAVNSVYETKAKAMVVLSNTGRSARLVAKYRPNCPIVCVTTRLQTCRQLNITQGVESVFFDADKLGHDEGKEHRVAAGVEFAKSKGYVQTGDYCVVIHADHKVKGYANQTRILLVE
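qHTS format; LmPK 0.1 nM; substrates PEP 0.5 mM and ADP 0.1 mM. One-hour room-temperature incubation, then coupled luciferase luminescence; 0.5 nM enzyme wells mark activation.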
* hit, by the source's call; ? = inconclusive; . = no result shown; + = active, no number; [ ] = another dose, or the depositor's remark. The sample as a whole holds a higher share of hits than the screen did. Unless noted, calls follow the shape of the dose curve; as a rule, active = well fitted curve in the direction sought with a large enough effect; inconclusive = small, poorly fitted or top-dose-only effect, or another doubt; inactive = no such curve, though single readings can be large; an effect the other way counts as inactive or inconclusive.

SMILES	Sm TGR block	CHX counter	Shiga inhibitor	FBPA Giardia inh	TbPYK inhibitor	LmPK inhibitor
Cc1ccc(-c2noc(-c3ccc(NC4CCCC4)c([N+](=O)[O-])c3)n2)cc1	-8.1%	.	.	.	?	.
CCN(CC)S(=O)(=O)c1ccc2c(c1)c(=O)c(C(=O)N1CCN(c3cccc(C)c3)C(C)C1)cn2C (centres undefined)	5.9%	.	.	.	4.6%	.
CCOC(=O)c1sc(NNC(=O)c2ccc(F)cc2)nc1C	-10.4%	21.9*	55.9*	4.7%	-26.4%	0.0%
COc1cc(-c2ccc(N=Nc3ccc4c(S(=O)(=O)O)cc(S(=O)(=O)O)c(N)c4c3O)c(OC)c2)ccc1N=Nc1ccc2c(S(=O)(=O)O)cc(S(=O)(=O)O)c(N)c2c1O	.	.	.	14.1µM*	.	.
CCc1cc(C(=O)c2ccc(C)cc2)c(NC(=O)CCl)s1	?	48.7*	73.0*	-5.1%	-2.2%	1.2%
Cc1cccc(C)c1NC(=O)Cn1nnc(C(=O)Nc2c(C)cccc2C)c1N	0.0%	.	.	.	4.0%	.
Cc1ccc(OCC(=O)Nc2cc(C)on2)c([N+](=O)[O-])n1	.	35.2*	104.6*	0.0%	-5.4%	2.8%
Cc1ccsc1/C=N/NC(=O)c1c[nH]c2ccccc12	-1.8%	59.9*	106.3*	-6.0%	0.0%	0.1%
Cc1cc(C)c2nc(NC(=O)c3ccc(OCC4CCCO4)cc3)sc2c1 (centres undefined)	2.2%	31.4*	64.7*	0.8%	-0.4%	0.3%
Brc1cccc(-c2nn(-c3ccccc3)c3c2cnc2cc4c(cc23)OCO4)c1	-9.4%	.	.	.	-4.1%	.
CCOc1ccc2nc(SCc3ccc(OC)cc3)sc2c1	-0.5%	19.7*	35.3	-4.8%	-8.1%	2.1%
COc1ccc(CNC(=O)C2CCN(S(=O)(=O)c3cccc(C(F)(F)F)c3)CC2)cc1	-6.0%	.	.	.	-2.4%	.
FC(F)(F)c1cnc(-c2cnc3c(-c4ccc(Cl)cc4)cnn3c2)c(Cl)c1	-9.7%	-2.0	14.0	0.8%	2.5%	3.3%
Cc1cc(C)nc(N/N=C/c2ccc(N3CCOCC3)cc2)n1	.	-4.3	1.8	-9.0%	6.0%	-0.2%
S=c1[nH]c(-c2ccccc2)cn1/N=C/c1cccnc1	3.2%	7.8	-6.4	-10.6%	?	3.55µM*
CCOC(=O)N1CCN(c2ncnc3c2cnn3-c2ccc(OC)cc2)CC1	2.7%	-1.4	5.1	6.8%	8.1%	4.8%
CCc1ccccc1NC(=O)Cn1ccn(-c2cc(C)cc(C)c2)c(=O)c1=O	-7.4%	.	.	.	6.7%	.
COc1ccc(/C=C2\C(=O)NC(=S)N(C)C2=O)cc1C	7.08µM*	-0.5	-12.7	?	?	10.3%
CC(C)(C)OC(=O)NCCCCCO	-5.9%	26.9*	26.7*	5.0%	-3.1%	.
CCN(CC)Cc1cc(O)c(CN(CC)CC)cc1O	3.16µM*	-1.1	-6.0	5.61µM*	10µM*	-5.5%
O=C(NCCc1ccccc1)c1cc2ncc(Br)cn2n1	3.4%	26.4*	45.9	?	-6.8%	-14.6%
Cc1ccccc1C(=O)c1c[nH]c(C(=O)NCC2CCCO2)c1 (centres undefined)	1.4%	-2.5	-1.1	4.3%	3.4%	-1.0%
Cc1ccc2oc3c(c(=O)c2c1)C(c1ccccc1F)N(CCCN(C)C)C3=O (centres undefined)	-6.2%	.	.	.	1.0%	.
O=[N+]([O-])c1ccc(Nc2ccc(F)cc2)cc1	12.8%	-3.3	4.8	-16.3%	-4.6%	2.6%
CN(C)/C=C1\N=C(c2ccccc2)OC1=O	2.8%	15.4*	19.1	-0.2%	3.8%	-15.9%
SMILES	Sm TGR block	CHX counter	Shiga inhibitor	FBPA Giardia inh	TbPYK inhibitor	LmPK inhibitor
COc1ccc(C(CNC(=O)c2cccc(NS(=O)(=O)c3ccccc3)c2)N(C)C)cc1 (centres undefined)	-25.8%	16.0*	26.6	.	-1.7%	-0.9%
COc1ccc(C(=O)Nc2ccc(NC(=O)c3cccc(F)c3)cn2)cc1	2.2%	-1.9	15.0	?	-5.3%	0.3%
CC1CN(CC(=O)Nc2ccc(S(N)(=O)=O)cc2)CC(C)O1 (centres undefined)	1.0%	-2.7	-6.4	4.3%	3.0%	4.1%
CCC(=O)C1=C(c2cccc([N+](=O)[O-])c2)N(C(=O)CC)n2c(nnc2-c2ccccc2)S1	-2.0%	.	.	.	4.2%	.
O=C(Nc1ccc2sccc2c1)c1ccc(Cl)s1	2.1%	33.4*	39.2*	0.2%	-5.8%	-3.1%
Cc1ccc2nc(C(=O)N3CCCC(Nc4ccc(F)cc4)C3)cn2c1 (centres undefined)	-8.0%	28.3*	81.0*	.	4.4%	-6.9%
O=c1c(O)c(-c2cccs2)oc2ccccc12	-1.9%	17.7*	15.2	-10.7%	-13.0%	-2.9%
CCCSc1nsc(NC(=O)Nc2ccc(F)cc2F)n1	6.7%	22.9*	36.3*	-17.9%	1.6%	-6.5%
COc1ccccc1CN1CCCC2(CCN(C(C)=O)CC2)C1	.	.	.	-1.1%	4.3%	.
COc1ccc(-c2cc(C(=O)O)n(Cc3ccccc3)n2)cc1	4.7%	.	.	.	1.1%	.
N#Cc1ccc(C(=O)Nc2ccc([N+](=O)[O-])cc2)c(F)c1	10.4%	7.8	52.0*	0.1%	2.2%	5.4%
CN(C)S(=O)(=O)c1cccc(COc2cccnc2[N+](=O)[O-])c1	4.7%	-3.5	1.6	-6.0%	-9.0%	4.6%
CCOc1ccc2nc(N3CCCC(C(=O)NCCCN4CC(C)CC(C)C4)C3)sc2c1 (centres undefined)	-1.3%	31.7*	23.1	0.3%	-3.4%	2.2%
O=C(OCC(=O)c1ccccc1Cl)C1=NN(c2ccccc2)C(=O)CC1	.	.	.	.	-0.3%	.
Cc1cccc2c1-c1sc(C(=O)N(C)c3cccc(C(F)(F)F)c3)cc1CO2	11.1%	.	.	.	2.1%	.
CO[C@@H]1COC(=O)[C@H](COCc2ccccc2)NC(=O)C/C=C\[C@@H](C)[C@H](OC)COC(=O)[C@H](COCc2ccccc2)NC(=O)C/C=C\[C@H]1C	.	.	.	5.6%[12.9 µM]	.	.
COc1ccc(C2C=C3CNS(=O)(=O)C3CC2OC(=O)c2cccc(C)c2)cc1 (centres undefined)	.	-6.2	-7.6	-0.2%	.	.
O=C(NNC(=S)Nc1ccccc1)Nc1ccccc1	.	33.6*	88.3*	-12.2%	-9.0%	4.3%
COc1ccc(OC)c(-c2csc(NC(=O)Cc3ccccc3F)n2)c1	-7.6%	27.6*	40.6*	-8.5%	8.4%	-2.4%
CCCCNC(=O)c1cc2ccccc2s1	34.2%	38.4*	71.5*	-10.6%	1.0%	3.1%
CCNc1ncc2nc(-c3cn(C)c4ccccc34)c(=O)n(Cc3ccc(F)cc3)c2n1	.	.	.	-10.0%	.	.
COc1cccc(C(=O)Nc2ccc(-c3nc4ccccc4s3)cc2Cl)c1	2.2%	.	.	.	0.5%	.
CCN(CC)C(=O)Oc1ccnc2cc(Cl)ccc12	.	-1.5	-20.2	-5.8%	-1.9%	-0.9%
O=C(Nc1cccc(Cl)c1Cl)c1ccc(-c2ccccc2)cc1	14.7%	8.1	8.6	4.2%	3.8%	-1.2%
